Laboratory results: the supplement of paper PMC10849652
The full data set covers some 7,900 targets. This sample favours those with a hit. About 0.6% of all pairs of compound and target were hits.

What was measured:
Assay in all cases: log2 fold change, soluble protein after heating vs DMSO (PISA); higher = thermal stabilisation; K562 cells, 10 uM, 30 min; active = over 0.2 and 3.5 SD of the protein, either way, in both replicates (recomputed)
[1] = compound: C1=CC=C(C=C1)[C@H](COC2=CC3=C(C=C2)NC(=O)N3)NC(=O)C4=CC=CN(C4=O)CC5=CC(=C(C=C5)F)F
How it was run: (§1)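 Aliquots of K562 cells (2×10^6 cells/mL) treated with 10 μM compound for 30 min were heated for 3 min over 48°C-58°C. After pooling and extraction in PBS with 0.5% NP-40 at 4°C, soluble protein from a 21,000xg, 90 min spin was quantified by TMTpro 16plex LC-MS/MS with channel sums equalised. Thermal stability is expressed against control samples, from duplicates, as a log2 fold change.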

[2] = compound: CC1=C(SC2=C1C(=N[C@H](C3=NN=C(N32)C)CC(=O)N)C4=CC=C(C=C4)Cl)C
How it was run: as §1

[3] = compound: CC1=C2C(=CC=C1)N=C(N(C2=O)C3=CC=CC=C3C)CN4C=NC5=C(N=CN=C54)N
How it was run: as §1

[4] = compound: Cc1sc2c(c1C)C(c1ccc(Cl)cc1)=N[C@@H](CC(=O)OC(C)(C)C)c1nnc(C)n1-2
How it was run: as §1

[5] = compound: c1ccc([C@@H]2C[C@H]2NC2CCNCC2)cc1
How it was run: as §1

Measured: log2 fold change

STAT3 (UniProt P40763)
Chain of UniProt P40763 (P40763 whole entry, looked up): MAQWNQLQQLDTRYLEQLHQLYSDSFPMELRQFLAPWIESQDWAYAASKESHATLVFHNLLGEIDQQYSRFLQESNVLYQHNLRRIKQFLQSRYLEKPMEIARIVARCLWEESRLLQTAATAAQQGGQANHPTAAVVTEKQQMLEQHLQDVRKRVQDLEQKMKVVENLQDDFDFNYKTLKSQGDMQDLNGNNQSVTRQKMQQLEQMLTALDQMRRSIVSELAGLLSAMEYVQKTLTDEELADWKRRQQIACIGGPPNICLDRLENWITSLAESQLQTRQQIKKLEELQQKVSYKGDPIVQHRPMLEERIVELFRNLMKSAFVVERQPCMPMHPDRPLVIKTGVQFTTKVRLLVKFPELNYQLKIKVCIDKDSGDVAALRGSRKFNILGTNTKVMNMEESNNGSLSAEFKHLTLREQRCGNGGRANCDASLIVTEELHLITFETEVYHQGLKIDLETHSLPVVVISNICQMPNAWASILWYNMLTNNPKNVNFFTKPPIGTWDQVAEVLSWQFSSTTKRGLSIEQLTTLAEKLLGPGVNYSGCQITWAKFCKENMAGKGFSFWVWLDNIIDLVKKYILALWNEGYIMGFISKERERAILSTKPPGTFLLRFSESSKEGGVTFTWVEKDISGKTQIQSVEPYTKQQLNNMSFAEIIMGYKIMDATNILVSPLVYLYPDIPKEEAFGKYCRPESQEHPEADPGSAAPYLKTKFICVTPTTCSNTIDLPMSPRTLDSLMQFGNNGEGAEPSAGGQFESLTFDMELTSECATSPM
inactive: [1] -0.033 | [2] 0.034 | [3] 0.1 | [4] 0.024 | [5] -0.006

SMPD4 isoform 2 (UniProt Q9NXE4)
inactive: [1] -0.25 | [2] -0.029 | [3] -0.048 | [4] -0.061 | [5] -0.097

SP1 (UniProt P08047)
inactive: [1] 0.002 | [2] -0.029 | [3] 0.016 | [4] 0.051 | [5] 0.02

TK1 (UniProt P04183)
Chain of UniProt P04183 (P04183 whole entry, looked up): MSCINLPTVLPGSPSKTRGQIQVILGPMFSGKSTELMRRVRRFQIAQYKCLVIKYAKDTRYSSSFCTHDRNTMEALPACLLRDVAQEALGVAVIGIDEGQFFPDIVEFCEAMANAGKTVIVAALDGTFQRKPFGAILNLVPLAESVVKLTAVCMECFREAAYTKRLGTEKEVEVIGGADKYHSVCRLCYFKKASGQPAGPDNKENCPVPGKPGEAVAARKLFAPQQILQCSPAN
inactive: [1] 0.002 | [2] -0.008 | [3] -0.011 | [4] -0.019 | [5] 0.008

SRCAP (UniProt Q6ZRS2)
inactive: [1] 0.074 | [2] 0.013 | [3] 0.101 | [4] -0.005 | [5] -0.136

SRSF2 (UniProt Q01130)
Chain of UniProt Q01130 (Q01130 whole entry, looked up): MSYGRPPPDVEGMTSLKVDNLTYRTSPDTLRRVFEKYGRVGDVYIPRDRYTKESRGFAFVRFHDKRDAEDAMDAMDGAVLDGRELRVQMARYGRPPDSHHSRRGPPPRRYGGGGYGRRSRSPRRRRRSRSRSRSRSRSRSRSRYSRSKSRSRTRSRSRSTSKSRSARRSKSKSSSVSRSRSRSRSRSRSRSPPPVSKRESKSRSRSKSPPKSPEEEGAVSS
inactive: [1] 0.008 | [2] -0.047 | [3] -0.052 | [4] 0.061 | [5] 0.143

SPAST (UniProt Q9UBP0)
inactive: [1] -0.057 | [2] 0.026 | [3] 0.117 | [4] -0.016 | [5] -0.085

SLIRP (UniProt Q9GZT3)
inactive: [1] -0.038 | [2] -0.073 | [3] 0.01 | [4] -0.016 | [5] 0.042

TGFBI (UniProt Q15582)
inactive: [1] -0.115 | [2] -0.024 | [3] 0.019 | [4] -0.048 | [5] -0.08

SLC25A36 (UniProt Q96CQ1)
inactive: [1] 0.027 | [2] -0.041 | [3] -0.066 | [4] 0.051 | [5] -0.008

SNRNP27 (UniProt Q8WVK2)
inactive: [1] 0.027 | [2] -0.058 | [3] 0.021 | [4] 0.023 | [5] 0.044

SUGP1 (UniProt Q8IWZ8)
inactive: [1] 0 | [2] -0.001 | [3] 0.066 | [4] -0.046 | [5] 0.019

SMPD4 isoform 4 (UniProt Q9NXE4)
inactive: [1] -0.094 | [2] 0.031 | [3] 0.043 | [4] -0.034 | [5] -0.104

SNX3 (UniProt O60493)
inactive: [1] -0.057 | [2] 0 | [3] 0.105 | [4] -0.006 | [5] -0.064

SRP72 (UniProt O76094)
inactive: [1] -0.068 | [2] -0.016 | [3] 0.047 | [4] 0.097 | [5] -0.016

STARD3NL (UniProt O95772)
inactive: [1] 0.027 | [2] 0.025 | [3] 0.142 | [4] 0 | [5] 0.039

SRXN1 (UniProt Q9BYN0)
inactive: [1] -0.02 | [2] 0.086 | [3] 0.117 | [4] -0.05 | [5] 0.086

TMBIM6 isoform 2 (UniProt P55061)
inactive: [1] -0.037 | [2] -0.022 | [3] 0.041 | [4] -0.03 | [5] 0.041

TBC1D15 isoform 3 (UniProt Q8TC07)
inactive: [1] -0.072 | [2] 0.013 | [3] 0.045 | [4] 0.005 | [5] -0.019

STAM2 (UniProt O75886)
inactive: [1] -0.015 | [2] 0.005 | [3] 0.014 | [4] 0.016 | [5] -0.001

SYNE1 (UniProt Q8NF91)
inactive: [1] -0.009 | [2] 0.24 | [3] 0.223 | [4] -0.018 | [5] -0.052

SPAG9 (UniProt O60271)
Chain of UniProt O60271 (O60271 whole entry, looked up): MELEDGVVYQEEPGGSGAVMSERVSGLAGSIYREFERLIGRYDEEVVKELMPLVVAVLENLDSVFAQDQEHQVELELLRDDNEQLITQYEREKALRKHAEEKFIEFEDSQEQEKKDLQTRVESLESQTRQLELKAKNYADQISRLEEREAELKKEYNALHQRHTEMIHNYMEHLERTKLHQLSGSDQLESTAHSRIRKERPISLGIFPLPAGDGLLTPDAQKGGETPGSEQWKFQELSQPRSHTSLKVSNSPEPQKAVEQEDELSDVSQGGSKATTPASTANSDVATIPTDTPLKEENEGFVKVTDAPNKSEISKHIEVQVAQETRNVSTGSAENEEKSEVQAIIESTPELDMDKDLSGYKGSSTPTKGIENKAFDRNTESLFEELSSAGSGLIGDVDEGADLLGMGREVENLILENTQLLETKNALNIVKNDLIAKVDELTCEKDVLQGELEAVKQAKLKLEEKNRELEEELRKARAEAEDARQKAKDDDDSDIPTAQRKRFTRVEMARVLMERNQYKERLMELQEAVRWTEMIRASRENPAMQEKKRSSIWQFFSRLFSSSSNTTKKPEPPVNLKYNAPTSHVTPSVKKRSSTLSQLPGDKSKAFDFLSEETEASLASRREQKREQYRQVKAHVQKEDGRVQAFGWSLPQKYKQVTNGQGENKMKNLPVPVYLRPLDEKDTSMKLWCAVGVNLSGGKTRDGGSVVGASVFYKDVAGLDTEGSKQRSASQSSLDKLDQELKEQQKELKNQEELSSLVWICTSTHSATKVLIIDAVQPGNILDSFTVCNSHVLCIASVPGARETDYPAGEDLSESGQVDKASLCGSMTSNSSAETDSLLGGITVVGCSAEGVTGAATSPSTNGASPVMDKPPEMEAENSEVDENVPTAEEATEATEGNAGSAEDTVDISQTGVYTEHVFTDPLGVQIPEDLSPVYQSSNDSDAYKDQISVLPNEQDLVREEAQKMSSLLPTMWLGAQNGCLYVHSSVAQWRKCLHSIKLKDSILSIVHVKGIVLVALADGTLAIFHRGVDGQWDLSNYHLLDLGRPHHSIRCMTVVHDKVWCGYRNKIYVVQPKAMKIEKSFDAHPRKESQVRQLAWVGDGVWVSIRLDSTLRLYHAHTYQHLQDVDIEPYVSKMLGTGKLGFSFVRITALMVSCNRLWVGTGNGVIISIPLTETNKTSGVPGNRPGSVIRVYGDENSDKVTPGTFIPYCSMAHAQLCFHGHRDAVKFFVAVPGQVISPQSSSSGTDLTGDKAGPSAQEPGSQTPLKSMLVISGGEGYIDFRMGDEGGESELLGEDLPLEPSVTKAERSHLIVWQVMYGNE
inactive: [1] -0.033 | [2] 0.002 | [3] 0.071 | [4] 0.024 | [5] -0.006

STK11IP (UniProt Q8N1F8)
Chain of UniProt Q8N1F8 (Q8N1F8 whole entry, looked up): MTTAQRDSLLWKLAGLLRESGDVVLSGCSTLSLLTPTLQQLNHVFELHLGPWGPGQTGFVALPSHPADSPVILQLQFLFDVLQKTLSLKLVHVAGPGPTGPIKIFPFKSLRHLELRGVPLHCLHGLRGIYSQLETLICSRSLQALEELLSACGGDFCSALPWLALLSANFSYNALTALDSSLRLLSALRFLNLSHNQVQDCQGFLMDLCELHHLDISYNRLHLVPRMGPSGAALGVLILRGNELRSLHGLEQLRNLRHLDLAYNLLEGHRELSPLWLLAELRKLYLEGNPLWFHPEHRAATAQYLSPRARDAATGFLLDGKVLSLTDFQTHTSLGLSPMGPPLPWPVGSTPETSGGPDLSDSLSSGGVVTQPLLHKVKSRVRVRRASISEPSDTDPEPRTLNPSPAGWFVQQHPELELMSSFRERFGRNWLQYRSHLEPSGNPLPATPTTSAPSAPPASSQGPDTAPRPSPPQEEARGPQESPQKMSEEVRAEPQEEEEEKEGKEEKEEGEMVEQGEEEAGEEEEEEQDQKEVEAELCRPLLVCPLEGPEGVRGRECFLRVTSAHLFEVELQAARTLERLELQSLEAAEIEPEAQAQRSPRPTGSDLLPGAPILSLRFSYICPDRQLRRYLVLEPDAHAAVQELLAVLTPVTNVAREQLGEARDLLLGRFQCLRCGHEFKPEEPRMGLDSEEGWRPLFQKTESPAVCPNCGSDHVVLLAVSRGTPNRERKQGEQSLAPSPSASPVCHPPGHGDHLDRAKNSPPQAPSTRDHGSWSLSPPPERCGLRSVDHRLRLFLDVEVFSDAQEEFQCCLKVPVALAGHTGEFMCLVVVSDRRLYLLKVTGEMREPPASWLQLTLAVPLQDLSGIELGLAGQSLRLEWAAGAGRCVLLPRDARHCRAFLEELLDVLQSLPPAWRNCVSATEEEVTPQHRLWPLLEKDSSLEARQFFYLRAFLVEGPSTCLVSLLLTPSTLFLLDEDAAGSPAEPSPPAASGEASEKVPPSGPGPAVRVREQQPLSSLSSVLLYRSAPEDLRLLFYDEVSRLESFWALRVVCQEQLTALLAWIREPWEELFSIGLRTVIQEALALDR
inactive: [1] 0.035 | [2] 0.026 | [3] -0.02 | [4] 0.05 | [5] -0.048

SMCHD1 (UniProt A6NHR9)
inactive: [1] 0.129 | [2] 0.141 | [3] 0.063 | [4] 0.01 | [5] 0.036

SRPRB (UniProt Q9Y5M8)
inactive: [1] -0.005 | [2] 0.014 | [3] 0.034 | [4] -0.017 | [5] -0.016

SNX1 (UniProt Q13596)
inactive: [1] -0.019 | [2] 0.029 | [3] 0.038 | [4] -0.003 | [5] -0.07

TBC1D10B (UniProt Q4KMP7)
inactive: [1] -0.021 | [2] 0.062 | [3] 0.014 | [4] -0.026 | [5] 0.006

ST6GAL1 (UniProt P15907)
inactive: [1] 0.017 | [2] 0.012 | [3] 0.033 | [4] -0.018 | [5] -0.006

TECR (UniProt Q9NZ01)
inactive: [1] -0.015 | [2] 0.049 | [3] 0.033 | [4] -0.046 | [5] 0

STX17 (UniProt P56962)
inactive: [1] 0.03 | [2] 0.006 | [3] 0.029 | [4] 0.004 | [5] -0.058

STK38 (UniProt Q15208)
inactive: [1] -0.08 | [2] 0.045 | [3] 0.055 | [4] 0.028 | [5] -0.034

TFB2M (UniProt Q9H5Q4)
inactive: [1] -0.019 | [2] 0.035 | [3] 0.103 | [4] -0.019 | [5] -0.022

TAMM41 isoform 3 (UniProt Q96BW9)
inactive: [1] -0.012 | [2] 0.1 | [3] 0.09 | [4] -0.06 | [5] 0.001

SUCLA2 (UniProt Q9P2R7)
inactive: [1] -0.029 | [2] 0.07 | [3] 0.113 | [4] -0.017 | [5] -0.044

SUPT16H (UniProt Q9Y5B9)
inactive: [1] -0.238 | [2] 0.023 | [3] 0.279 | [4] -0.106 | [5] -0.006

SSX2 (UniProt Q16385)
inactive: [1] 0.008 | [2] -0.024 | [3] 0.038 | [4] -0.021 | [5] 0.023

SURF1 (UniProt Q15526)
inactive: [1] -0.015 | [2] -0.018 | [3] 0.15 | [4] -0.101 | [5] 0.063

TCERG1 (UniProt O14776)
inactive: [1] -0.1 | [2] 0.106 | [3] 0.182 | [4] -0.065 | [5] -0.033

SRSF3 (UniProt P84103)
inactive: [1] 0.099 | [2] -0.18 | [3] -0.159 | [4] 0.152 | [5] 0.055

TENT5C (UniProt Q5VWP2)
Chain of UniProt Q5VWP2 (Q5VWP2 whole entry, looked up): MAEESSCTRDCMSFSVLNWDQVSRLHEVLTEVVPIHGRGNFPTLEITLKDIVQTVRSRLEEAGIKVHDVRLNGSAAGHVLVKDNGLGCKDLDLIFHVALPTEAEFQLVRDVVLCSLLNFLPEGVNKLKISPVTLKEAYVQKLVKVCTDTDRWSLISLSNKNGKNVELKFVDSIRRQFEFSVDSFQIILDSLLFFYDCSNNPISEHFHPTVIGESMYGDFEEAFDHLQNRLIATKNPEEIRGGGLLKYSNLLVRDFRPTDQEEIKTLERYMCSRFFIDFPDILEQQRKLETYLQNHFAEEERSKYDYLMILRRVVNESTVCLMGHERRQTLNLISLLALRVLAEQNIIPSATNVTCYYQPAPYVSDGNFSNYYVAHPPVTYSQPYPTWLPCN
inactive: [1] 0.017 | [2] 0.25 | [3] 0.122 | [4] 0.116 | [5] -0.35

SSB (UniProt E7ERC4)
inactive: [3] 0.188

TBC1D20 isoform 3 (UniProt Q96BZ9)
Chain of UniProt Q96BZ9 (Q96BZ9 whole entry, looked up): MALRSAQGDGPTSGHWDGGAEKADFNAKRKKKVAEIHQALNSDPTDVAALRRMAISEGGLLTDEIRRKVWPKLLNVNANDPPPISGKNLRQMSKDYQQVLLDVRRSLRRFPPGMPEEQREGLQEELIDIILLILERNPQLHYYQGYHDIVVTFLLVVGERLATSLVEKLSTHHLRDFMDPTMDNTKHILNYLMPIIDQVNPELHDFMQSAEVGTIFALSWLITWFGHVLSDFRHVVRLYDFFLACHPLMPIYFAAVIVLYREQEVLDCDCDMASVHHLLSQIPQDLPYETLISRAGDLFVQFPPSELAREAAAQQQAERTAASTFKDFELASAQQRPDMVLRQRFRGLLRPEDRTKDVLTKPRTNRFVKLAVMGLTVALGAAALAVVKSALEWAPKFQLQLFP
inactive: [1] 0.017 | [2] 0.069 | [3] -0.021
active: [5] -0.403

ST3GAL2 (UniProt Q16842)
inactive: [1] 0.083 | [2] 0.006 | [3] 0.011 | [4] 0.005 | [5] 0.007

SMARCA4 (UniProt P51532)
inactive: [1] 0.073 | [2] -0.023 | [3] 0.244 | [5] -0.027

TAOK2 (UniProt Q9UL54)
inactive: [4] 0.026

SUPT5H isoform 2 (UniProt O00267)
inactive: [3] -0.015

SLC39A1 (UniProt Q9NY26)
inactive: [2] -0.156 | [5] 0.053

TBRG4 (UniProt Q969Z0)
inactive: [1] -0.106 | [2] 0.022 | [3] 0.077 | [4] -0.049 | [5] -0.017

SLC46A1 (UniProt Q96NT5)
inactive: [2] -0.09 | [3] 0.075 | [4] 0.024 | [5] 0.256

SRSF7 (UniProt Q16629)
inactive: [1] 0.136 | [2] -0.171 | [3] -0.093 | [4] 0.209 | [5] 0.055

SUN1 isoform 9 (UniProt O94901)
inactive: [2] -0.114 | [3] 0.013 | [4] 0.109 | [5] 0.018

TM7SF3 (UniProt Q9NS93)
inactive: [1] -0.058 | [2] 0.104 | [4] -0.037 | [5] 0.196

TM7SF2 (UniProt O76062)
inactive: [2] 0.182 | [3] -0.129 | [5] 0.159

THAP9 (UniProt Q9H5L6)
inactive: [1] 0.093 | [2] 0.167 | [5] -0.046

SLC8B1 (UniProt Q6J4K2)
Chain of UniProt Q6J4K2 (Q6J4K2 whole entry, looked up): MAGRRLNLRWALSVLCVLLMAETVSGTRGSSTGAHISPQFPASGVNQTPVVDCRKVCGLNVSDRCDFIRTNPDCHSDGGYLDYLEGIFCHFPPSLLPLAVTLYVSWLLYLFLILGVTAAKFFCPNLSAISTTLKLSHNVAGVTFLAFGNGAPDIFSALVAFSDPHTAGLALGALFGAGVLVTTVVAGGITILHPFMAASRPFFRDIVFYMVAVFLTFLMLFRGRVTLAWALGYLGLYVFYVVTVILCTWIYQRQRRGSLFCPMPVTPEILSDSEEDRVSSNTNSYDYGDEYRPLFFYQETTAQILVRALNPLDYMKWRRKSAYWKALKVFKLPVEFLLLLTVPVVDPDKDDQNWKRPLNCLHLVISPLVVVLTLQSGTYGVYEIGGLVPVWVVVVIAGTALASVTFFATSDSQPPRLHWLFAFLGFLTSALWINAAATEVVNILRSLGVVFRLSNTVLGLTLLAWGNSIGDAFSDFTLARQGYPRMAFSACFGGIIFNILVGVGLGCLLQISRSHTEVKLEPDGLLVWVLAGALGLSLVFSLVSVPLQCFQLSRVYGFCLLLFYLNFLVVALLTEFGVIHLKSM
inactive: [1] 0.094 | [2] 0.178 | [3] 0.019 | [5] -0.049

SSBP4 (UniProt U3KPY3)
inactive: [3] 0

SRSF9 (UniProt Q13242)
inactive: [1] 0.045 | [2] -0.452 | [3] -0.38 | [5] 0.041
